According to PMC5540273 (PLoS ONE, 2017):

How the values were obtained:
Conditions in all cases: concentration: 1 μM, replicates: in singlicate; n = 1
ERBB2 = system: ERBB2
ERBB3 = system: ERBB3
ERBB4 = system: ERBB4
ERK1 = system: T1, ERK1
T1 construct: gene MAPK3

ERK2 = system: T2, ERK2
T2 construct: gene MAPK1

ERK3 = system: T3, ERK3
T3 construct: gene MAPK6

ERK4 = system: T4, ERK4
T4 construct: gene MAPK4

ERK5 = system: T5, ERK5
T5 construct: gene MAPK7

ERK8 = system: T6, ERK8
T6 construct: gene MAPK15

ERN1 = system: ERN1
FAK = system: T7, FAK
T7 construct: gene PTK2

FER = system: FER
FES = system: FES
FGFR1 = system: FGFR1
FGFR2 = system: FGFR2
FGFR3 = system: FGFR3
FGFR4 = system: FGFR4
FGR = system: FGR
FLT1 = system: FLT1
FLT3-autoinhibited = system: FLT3-autoinhibited
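Also: KINOMEscan kinase panel screen.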

Row | SMILES | %Inh (ERBB2) [%] | %Inh (ERBB3) [%] | %Inh (ERBB4) [%] | %Inh (ERK1) [%] | %Inh (ERK2) [%] | %Inh (ERK3) [%] | %Inh (ERK4) [%] | %Inh (ERK5) [%] | %Inh (ERK8) [%] | %Inh (ERN1) [%] | %Inh (FAK) [%] | %Inh (FER) [%] | %Inh (FES) [%] | %Inh (FGFR1) [%] | %Inh (FGFR2) [%] | %Inh (FGFR3) [%] | %Inh (FGFR4) [%] | %Inh (FGR) [%] | %Inh (FLT1) [%] | %Inh (FLT3-autoinhibited) [%]
1 | Cc1ccc(C(=O)Nc2ccc(Nc3ccnc4cc(-c5ccccn5)ccc34)cc2O)cc1.Cl [GW440146] | 38 | 0 | 31 | 5 | 0 | 0 | 10 | 0 | 0 | 0 | 0 | 30 | 0 | 1 | 0 | 0 | 0 | 59 | 28 | 0
2 | COC(=O)c1c(-c2ccccc2)c2cc(OC)ccc2c(=O)n1Cc1ccccc1 | 9 | 11 | 0 | 0 | 17 | 0 | 14 | 13 | 0 | 17 | 0 | 0 | 22 | 7 | 3 | 3 | 0 | 29 | 0 | 21
3 | Cc1ccccc1-n1cnc2c(N)ncnc21 [SKF-97510] | 0 | 0 | 0 | 0 | 0 | 2 | 0 | 0 | 0 | 0 | 0 | 4 | 0 | 0 | 0 | 0 | 0 | 0 | 0 | 0
4 | O=C(Nc1n[nH]c2nc(-c3nccs3)c(Br)cc12)C1CCCC1 [SB-742609] | 0 | 0 | 0 | 10 | 2 | 0 | 100 | 0 | 60 | 12 | 0 | 0 | 0 | 0 | 0 | 0 | 12 | 20 | 29 | 10
5 | COc1cc2ncnc(Nc3ccc4nc(-c5ccccc5)[nH]c4c3)c2cc1OC.Cl [GW282450] | 23 | 0 | 33 | 0 | 0 | 0 | 0 | 0 | 0 | 4 | 0 | 42 | 6 | 10 | 0 | 0 | 14 | 14 | 38 | 0
6 | Cc1ccc(NC(=O)Nc2cc(C(C)(C)C)nn2-c2ccccc2)cc1 [GSK1014915] | 36 | 10 | 0 | 0 | 0 | 7 | 26 | 0 | 52 | 0 | 0 | 20 | 0 | 6 | 25 | 16 | 15 | 18 | 33 | 38
7 | O=S(=O)(c1ccc(-c2ccnc3[nH]ccc23)cc1)N1CCCC1 [GSK846226] | 0 | 0 | 0 | 0 | 0 | 11 | 30 | 0 | 0 | 35 | 0 | 12 | 0 | 0 | 0 | 12 | 2 | 16 | 22 | 8
8 | COc1cccc(-c2cc(-c3c[nH]nc3-c3ccccn3)ccn2)c1 [GW680338] | 5 | 17 | 0 | 4 | 0 | 16 | 8 | 0 | 0 | 0 | 0 | 0 | 9 | 0 | 0 | 1 | 6 | 19 | 3 | 0
9 | COc1ccc(Nc2nccc(-c3cccc(NC(=O)c4cc5cc(F)ccc5[nH]4)c3)n2)cc1 [GSK1229782] | 58 | 29 | 34 | 13 | 17 | 17 | 24 | 28 | 0 | 2 | 1 | 43 | 27 | 21 | 0 | 13 | 2 | 60 | 17 | 0
10 | NC(=O)c1nnc2ccccc2c1N | 22 | 45 | 4 | 0 | 18 | 0 | 2 | 5 | 0 | 22 | 12 | 0 | 4 | 41 | 7 | 90 | 0 | 21 | 7 | 16
11 | Fc1cccc(COc2nnc(-c3ccc4c(c3)CCO4)o2)c1 | 3 | 13 | 0 | 0 | 13 | 0 | 0 | 8 | 0 | 15 | 0 | 0 | 14 | 5 | 0 | 0 | 0 | 19 | 0 | 3
12 | CC(C)(C)c1ccc(C(=O)Nc2cn3cc(Cl)ccc3n2)cc1 | 14 | 0 | 0 | 0 | 0 | 0 | 0 | 0 | 0 | 0 | 0 | 4 | 0 | 12 | 0 | 0 | 0 | 0 | 43 | 0
13 | COc1ccc(C2=C(Nc3cccc(C(=O)O)c3)C(=O)NC2=O)cc1 [SB-390765] | 0 | 0 | 0 | 0 | 7 | 19 | 1 | 10 | 7 | 21 | 13 | 0 | 21 | 13 | 13 | 14 | 0 | 6 | 4 | 17
14 | Cl.NC(=O)c1cccc(Nc2nccc(Nc3ccc(Oc4cccc(Cl)c4)c(Cl)c3)n2)c1 [GW659008] | 79 | 82 | 55 | 3 | 0 | 15 | 0 | 61 | 0 | 19 | 0 | 9 | 0 | 18 | 0 | 0 | 0 | 52 | 36 | 0
